A number with no mark means an inactive call. Calls of active or inactive are those of the source.

This test is described as follows: plasmodial surface anion channel blockers, osmotic lysis – cell-based, P. falciparum Indochina, OD700, 1 h, primary screen (AID 1154). The following applies: P. falciparum Indochina infected RBC osmotic lysis, higher = more signal, called active from +8 up or from −8 down.
Consider `O=C1C[C@]2(c3ccc([N+](=O)[O-])cc3)C(=O)N(Cc3ccccc3)c3cc(CO)ccc3[C@H]2N1CC12CC3CC(CC(C3)C1)C2`, for which the z-score was 0.556.

Consider `Cc1c(NC(=O)/C(C#N)=C/C=C/c2ccc(N(C)C)cc2)c(=O)n(-c2ccccc2)n1C`, for which the z-score was 16.3 (active).

For the compound `COCCOC(=O)N1C(=O)[C@@]2(c3ccccc31)[C@H](c1ccc(OCCO)cc1)N1[C@H](c3ccccc3)[C@H](c3ccccc3)OC(=O)[C@H]1[C@@H]2C(=O)Nc1nc2ccccc2s1`, the z-score was 4.55.

For `COCCCNC(=O)[C@@]1(Sc2ccc(C)cc2)CC(=O)N(Cc2cc(C(F)(F)F)cc(C(F)(F)F)c2)[C@@H]1c1ccc(CO)cc1`, the z-score was 0.603.

Regarding `CCCC[C@@H]1C[C@H]1[C@@H](NC(=O)c1ccccc1)c1ccc(Cl)cc1`, the z-score is 1.72.

`CC(C)C(CO)N1C(=O)[C@]2(C)C3C(=O)OCCC/C=C\[C@H]3OC23C=CCN(c2ccc(Cl)cc2)C(=O)[C@@H]13` (stereo partly specified): the z-score is 1.12.

Consider `COC(=O)[C@@]1(Cc2ccc(OC)cc2)[C@H]2c3cc(C(=O)N4CCCC4)n(CCc4cc5ccccc5[nH]4)c3C[C@H]2CN1C(=O)c1ccccc1`, for which the z-score was 4.17.

In the case of `CCCC[C@@H]1C[C@H]1[C@@H](NC(=O)c1cccnc1)c1ccc(-c2ccccc2)cc1`, the z-score is 3.12.

`[N-]=[N+]=Nc1ccccc1[C@@H]1OC(c2ccc(OCCCO)cc2)=N[C@]1(CCS(=O)(=O)c1ccccc1)C(=O)NCCN1CCOCC1`: the z-score was 27.4 (active).

As to `C[C@@H](OCc1ccccc1)C1NC(=O)[C@@]23C(=O)N[C@@H](Cc4ccccc4)C2[C@H](C)[C@@]2(C)O[C@H]2C3/C=C/C/C=C\CNC(=O)CNC1=O` (stereo partly specified), the z-score was 1.53.

`C=C(CCCC)/C(=C/C[C@@H](OC(=O)c1ccncc1)c1cccc(OCCO)c1)c1cnc2ccccc2c1`: the z-score is 19.1 (active).

For `CC(=O)n1cc(C(O)C2C=CC3C(=O)N(c4ccccc4)C(=O)C3N2Nc2ccccc2)c2ccccc21` (stereo unspecified), the z-score is 20.1 (active).

Turning to `C=CCN1C(=O)[C@]2(CC=C)N=C(c3ccc(OCCCO)cc3)O[C@@H]2c2ccccc21`, the z-score is 33.2 (active).

In the case of `CCOC(=O)C[C@H]1[C@H](OC(=O)Cc2ccc3c(c2)OCO3)[C@@H](NC(=O)C2CCCCC2)c2cc(OCCCO)ccc2N1C(=O)c1ccc2ccccc2n1`, the z-score is 1.88.

Consider `O=C1O[C@@H](c2ccccc2)[C@@H](c2ccccc2)N2[C@@H](c3ccccc3OCCO)[C@]3(C(=O)Nc4ccc(C#CC5=CCCCC5)cc43)[C@@H](C(=O)NC[C@H](O)c3ccccc3)[C@H]12`, for which the z-score is 0.996.

As to `O=C1OCC=C[C@H]2OC34C=CCN(Cn5nnc6ccccc65)C(=O)[C@H]3N(CCCCCCO)C(=O)[C@@H]4[C@@H]12` (stereo partly specified), the z-score is 1.99.

As for `COCCCNC(=O)[C@]1(Cc2ccccc2N=[N+]=[N-])N=C(c2ccc(OCCCO)cc2)O[C@@H]1c1ccccc1N=[N+]=[N-]`, the z-score is 30.8 (active).

Turning to `CC(C)c1ccc(NN2C(C(O)c3ccco3)C=CC3C(=O)N(c4ccccc4)C(=O)C32)cc1` (stereo unspecified), the z-score is 6.96.

Regarding `Cc1ccc(S[C@]2(C(=O)NCC(C)C)CC(=O)N(Cc3ccccc3Cl)[C@@H]2c2ccc(CO)cc2I)cc1`, the z-score was 3.05.

With `C=CCC(OC(C)=O)[C@@H]1[C@@H](N(Cc2ccc(-c3ccccc3)cc2)C(=O)c2cccc3ccccc23)c2cc(OCCCO)ccc2N1C(=O)Cc1ccc2ccccc2c1` (stereo partly specified), the z-score is 1.14.

As to `CC=CC(O)C1C=CC2C(=O)N(C)C(=O)C2N1Nc1ccc([N+](=O)[O-])cc1[N+](=O)[O-]` (stereo unspecified), the z-score was 1.67.

Regarding `CC(C)(C)OC(=O)CC[C@]1(C(=O)NCCN2CCOCC2)N=C(c2ccc(OCCCO)cc2)O[C@H]1c1ccccc1`, the z-score was 12.5 (active).

Regarding `CCCCC(=C=CC[C@@H](O)c1ccc(OCCO)cc1)C[C@@H](O)COCc1ccccc1`, the z-score is 16.5 (active).

For `COC(=O)[C@H](Cc1ccccc1)N1CC(/C=C/C2CC2)=C[C@@H]1[C@@H](O)Cc1ccccc1`, the z-score was 1.97.

`COCCOC(=O)N1C(=O)[C@@]2(c3cc(C#CCC(C(=O)OC)C(=O)OC)ccc31)[C@H](c1ccc(OCCO)cc1)N1[C@H](c3ccccc3)[C@H](c3ccccc3)OC(=O)[C@H]1[C@@H]2C(=O)N1CCN(c2ncccn2)CC1`: the z-score is 6.55.

As for `CN(C)C(=O)[C@]1(CCC(=O)OC(C)(C)C)N=C(c2ccc(OCCCO)cc2)O[C@@H]1c1ccccc1`, the z-score is 22.5 (active).
